# Screening data deposited in PubChem by National Center for Advancing Translational Sciences (NCATS).
# Vaccinia Venus: inhibitors of vaccinia virus (Venus reporter). 330,000 tested, 0.46% active. Vaccinia virus Venus reporter expression, fluorescence. Potency, µM (top dose mostly 36.5 µM), most hits filed as inhibitors. AID 720580; calls by dose curve; tested in A549 cells; also: nearly all actives have a fitted effect of over 30% in size
# Pf growth 48h: P. falciparum growth inhibition at 48 hours (one generation); P. falciparum luciferase growth in erythrocytes, 48 h; Potency, µM (highest dose often 28.7 µM), actives largely listed as inhibitors; 310,000 tested, 5.9% active; AID 504832
#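 Here the parasites carry a stable luciferase gene and grow inside erythrocytes in Albumax-based RPMI medium with compound for one erythrocytic cycle. Activity is scored as loss of luminescent signal.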
# Vaccinia mCherry: inhibitors of vaccinia virus infection (mCherry reporter signal); Potency, µM (doses to about 36.5 µM), most hits filed as inhibitors; Vaccinia virus mCherry reporter infection, fluorescence; 310,000 tested, 0.63% active; calls by dose curve; tested in A549 cells; also: nearly all actives have a fitted effect of over 35% in size
# AMA1-RON2 inh: AMA1-RON2 (P. falciparum) interaction inhibition | Potency, µM (highest dose often 58.2 µM), usual class: inhibitors | AlphaScreen AMA1-biotinylated RON2 peptide binding | 360,000 tested, 0.2% active; also: nearly all actives have a fitted effect of over 45% in size
#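 AMA1 (3D7) with his tag at 25 nM final met compounds first, then biotinylated RON2 peptide at 25 nM; detection used donor plus acceptor beads, 10 µg/mL apiece, read by AlphaScreen after 30 min at room temperature.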
# Pf growth 96h: P. falciparum growth inhibition at 96 hour, primary screen for plastid delayed-death inhibitors; 320,000 tested, 6.9% active; AID 504834; Potency, µM (top dose mostly 28.7 µM), actives largely listed as inhibitors; P. falciparum luciferase reporter growth, 96 h
#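 Luminescence readout: decreased luciferase signal marks inhibited growth of reporter-expressing P. falciparum in infected red cells (2% hematocrit, 0.05% parasitemia final), exposed to compound two generations (96 h, 37 C, 5% CO2).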
# Numbers stand for hits; . = inactive; ? = inconclusive; / = no result shown; ! = not active in a repeat; [ ] = remark or other dose. Hits are enriched below; roughly 8.7% of the tested compounds scored in any of these assays. Unless noted, calls follow the shape of the dose curve; as a rule, active = well fitted curve in the direction sought with a large enough effect; inconclusive = small, poorly fitted or top-dose-only effect, or another doubt; inactive = no such curve, though single readings can be large; an effect the other way counts as inactive or inconclusive.
SMILES,Vaccinia Venus,Pf growth 48h,Vaccinia mCherry,AMA1-RON2 inh,Pf growth 96h
O=C(c1n[nH]c2c1CCCC2)N1CCOc2ccc(C(O)C(c3ccccc3)c3ccccc3)cc2C1 (stereo not given),.,/,.,/,/
COc1ccc(Nc2nc(C)c3ccccc3n2)cc1,.,.,.,.,3.7µM
Cc1ccc2[nH]c(=O)c(C(c3nnnn3C3CCCC3)N(Cc3cccnc3)Cc3ccco3)cc2c1 (stereo not given),.,?,/,.,/
C=CCc1ccc(OCC(O)CO)c(OC)c1 (stereo not given),.,.,.,.,/
Cc1nc(SCC(=O)NC(=O)NCCC(C)C)c2c(-c3cccs3)csc2n1,.,12µM,.,.,?
CCOC(=O)c1c(-c2ccc(C)o2)csc1NC(=O)CN1CCN(CC)CC1,.,.,.,.,.
Cc1oc(-c2ccc(Cl)cc2)nc1CN1CCC(C(=O)NCCCN2CCCC2=O)CC1,.,/,.,.,?
COc1ccc(-c2cc(C(=O)N3CCc4c(cnc(C)c4CNC(=O)c4ccsc4)C3)[nH]n2)cc1,.,/,.,/,/
COc1ccc(N(CC(=O)NC2CCCC2)C(=O)Cn2nnc(-c3ccc(C)cc3)n2)cc1OC,.,?,.,.,10µM
CCc1ccccc1NC(=O)c1oc(=O)c2ccccc2c1-c1ccccc1,.,/,.,/,/
O=C(CSc1nc2ccccc2c(=O)n1CC1CCCO1)NCC1CCCO1 (stereo not given),/,.,/,.,5.2µM
COc1ccc(CNC(=O)CCc2cn(C)c3ccccc23)cc1,.,/,.,/,/
COc1cccc(Cn2c(SCC(=O)N(C)c3ccccc3)nc3ccccc32)c1,.,/,?,/,/
COc1ccc(N2CCN(S(=O)(=O)c3cccc4cccnc34)CC2)cc1,.,/,.,.,.
CCCc1[nH]n(-c2ccc([N+](=O)[O-])cc2)c(=O)c1C=NCCN1CCNCC1,/,.,/,/,.
CCOC(=O)c1ccccc1NC(=O)c1sc2ncn(Cc3cccc(F)c3)c(=O)c2c1C,.,/,.,/,/
N/C(=N\OC(=O)c1ccccc1F)c1cccc([N+](=O)[O-])c1,/,.,/,.,12µM
COc1ccc(CN2CCc3ccccc3C2)c(OC)c1,.[7.34 µM],.,.[7.34 µM],.,.
Cc1cn(C2CC(N=[N+]=[N-])C(CO)O2)c(=O)[nH]c1=O (stereo not given),.,/,.,/,/
Cc1ccccc1Oc1nc(-c2ccccn2)nc2ccccc12,?,1.9µM,.,.,0.93µM
COc1cc2nc(N3CCCN(C)CC3)nc(NC3CCCCC3)c2cc1OC,?,/,.,/,/
CC(C)c1ccc(C(=O)CC2(O)C(=O)N(CN3CCOCC3)c3ccccc32)cc1 (stereo not given),.,.,.,.,11.7µM
O=C(NCc1ccco1)c1nc2c(nnn2Cc2ccccc2Cl)c(=O)[nH]1,11µM,9.3µM,13µM,.,.
COc1cc(C(=O)NC(C)Cc2ccccn2)ccc1OC1CCN(C(C)=O)CC1 (stereo not given),/,.,/,.,.
COc1ccc(-c2nc(Cn3c(SCc4cccc(F)c4)nc4ccncc43)c(C)o2)cc1OC,.,12µM,.,?,.
SMILES,Vaccinia Venus,Pf growth 48h,Vaccinia mCherry,AMA1-RON2 inh,Pf growth 96h
CCOC(=O)C1(Cc2cccc(OC)c2)CCN(Cc2cc(OC)ccc2OC)CC1,.,?,?,.,10µM
CC(=O)Nc1cccc(Oc2nc(-c3ccccn3)nc3ccccc23)c1,.[7.34 µM],?,?,.,?
CCC(C(=O)Oc1c(C(C)C)cccc1C(C)C)c1ccccc1 (stereo not given),.,.,.,.,?
Cc1ccccc1C1(CC(=O)N2CCOCC2)CC(=O)N(Cc2cccnc2)C1=O (stereo not given),.,/,.,/,/
COc1ccc2[nH]c3c(=O)n(CCCCC(=O)NCCC(C)C)c(=S)[nH]c3c2c1,/,?,/,.,5.2µM
O=S(=O)(c1ccc(F)cc1)N1CCN(c2ncccn2)CC1,.,2.1µM,.,.,.
Cc1cc(CNC(=O)c2cnn(-c3ncc4c(n3)-c3ccccc3CC4)c2C2CC2)on1,.,/,.,/,/
CC1=C(C(=O)OCc2ccccc2)C(c2ccc(Cl)cc2)NC(=O)N1CCCCCC(=O)O (stereo not given),.,?,.,.,12µM
CCOc1ccc(C(=O)CC(=O)C(=O)NCCc2ccc(OC)c(OC)c2)cc1,.,13.1µM,.,.,.
Cc1ccc(-n2nc(C)c3c(C)c(CCC(=O)NCc4ccc(Cl)cc4)c(C)nc32)cc1,.,/,.,/,/
O=C1c2ccc3c4c(ccc(c24)C(=O)N1c1cccc(O)c1)C(=O)N(c1cccc(O)c1)C3=O,/,1.9µM,/,.,1µM
COc1cc(CN2CCN(Cc3ccco3)CC2)cc(OC)c1,.,.,.,.,2.08µM
CCN(C(=O)c1ccc(NC(=O)c2ccco2)cc1)c1ccccc1,.,?,.,.,9.3µM
O=C(CSc1ccc(Br)cc1)Nc1cccc(S(=O)(=O)N2CCOCC2)c1,.,?,.,.,.
CC1C/C(=C\c2cccnc2)C(=O)/C(=C/c2cccnc2)C1 (stereo not given),8.9µM,3.7µM,?,.,.
CCN1/C(=C/C=C/c2oc3ccc4ccccc4c3[n+]2CC)Oc2ccc3ccccc3c21,.,?,.,?,.
CCC(=O)N1c2ccccc2CC1C(=O)NCCc1cc(OC)c(OC)c(OC)c1 (stereo not given),.,/,.,/,/
COC(=O)CC1NCCc2cc(OC)c(OC)cc21 (stereo not given),/,.,/,.,.
Nc1ccn(C2OC(CO)C(O)C2O)c(=O)n1 (stereo not given),.,/,0.089µM!,/,/
COc1ccc(-c2nnc(N3CCCCC3)c3ccccc23)cc1,?,?,/,.,?
CCOC(=O)C1=C(O)/C(=C/c2ccc(OCC(=O)O)c(OCC)c2)SC1=Nc1ccccc1,.,?,.,.,?
CCOCCCNC(=O)C(NC(=O)c1ccc(NC(C)=O)cc1)c1ccc(C)cc1 (stereo not given),.,.,.,.,.
O=C(Nc1ccc(SC(F)F)cc1)c1cc(-c2ccc3c(c2)OCCO3)on1,.,/,.,/,/
COc1ccc(S(=O)(=O)N(Cc2ccccc2)Cc2nc(-c3ccccc3)no2)cc1,.,13.1µM,/,.,/
O=C(CSc1ncnc2scc(-c3ccccc3)c12)N1CCN(Cc2ccc3c(c2)OCO3)CC1,.,.,.,.,?
SMILES,Vaccinia Venus,Pf growth 48h,Vaccinia mCherry,AMA1-RON2 inh,Pf growth 96h
Clc1ccc(SCCn2ccnc2)cc1,.,.,/,.,13µM
CC(C)(C)OC(=O)NCCCCCc1cn(CC(=O)NCCCCCCCCCCC(=O)N2CCN(C(=O)OC(C)(C)C)CC2)nn1,?,?,?,.,?
COc1ccccc1Oc1ccc2c(c1)C(=O)N(c1cccc3ncccc13)C2=O,.,.,.,.,.
CCN1CCN(c2cc(C)c3cc(NC(=O)c4ccc5c(c4)OCO5)ccc3n2)CC1,?,3.3µM,.,.,.
COc1ccc(Cl)cc1NC(=O)Cn1nc(C(F)(F)F)c2c1CCCC2,.,/,.,/,/
O=C1c2oc3ccccc3c(=O)c2C(c2ccccc2F)N1Cc1ccc2c(c1)OCO2 (stereo not given),.,/,.,/,/
CCOC(=O)c1ccc(NC(=O)c2ccc3c(c2)CCN3S(=O)(=O)c2ccc(Cl)cc2)cc1,.,/,.,/,/
COc1ccc(N2CCN(C(c3nnnn3C3CCCC3)C(C)C)CC2)cc1 (stereo not given),.,.,.,.,.
